# Where “and” joins values, the source holds several entries; their conditions need not be identical. Equal values may be shown once. Calls of active or inactive are those of the source.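 How the source made its calls, unless noted: active means compounds killing one labelled cell type while sparing the other, by normalised counts and ratio limits, not self-fluorescent; inactive means the rest.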
# Assays:
# [1] = Cy5 fluorescence interference with SSB-bound oligo, artefact control for HCV NS3 helicase inhibitor project, biochemical, NIH Clinical Collection, E. coli SSB (AID 743268; call rule not given here)
# [2] = system: Hepatitis C virus NS3 helicase; test: HCV NS3 helicase inhibitors, primary screen, biochemical, fluorescence polarization, NIH Clinical Collection (AID 743270; call rule not given here); conditions: NS3 helicase binding to Cy5-dT15 DNA, stronger effect = higher value, concentration not given here
# [3] = biological target: Single-stranded DNA-binding protein (Escherichia coli (strain K12)) (UniProt P0AGE0); test: E. coli SSB displacement from DNA, counter-screen for HCV NS3 helicase inhibitor project, biochemical, fluorescence polarization, NIH Clinical Collection (AID 743271; in the data active means inhibition above about 28%); conditions: stronger effect = higher value, concentration not given here
# [4] = fluorescence interference in NS3h assay format, artefact control for HCV NS3 helicase inhibitor project, biochemical, NIH Clinical Collection (AID 743272; call rule not given here;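 further: HCV NS3 helicase with a Cy5 labelled single stranded DNA probe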); conditions: fluorescence interference counterscreen, stronger effect = lower value
# [5] = biological target: 6-phosphogluconate dehydrogenase, decarboxylating (Homo sapiens) (UniProt P52209); test: 6PGD enzyme inhibitors, primary screen, biochemical, human, recombinant enzyme, NADPH absorbance (AID 1159550;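 active means at least 20% inhibition of 6-phosphogluconate dehydrogenase activity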); conditions: recombinant 6PGD, NADPH absorbance 341 nm; at 10 µM; stronger effect = higher value
# [6] = modulation of C. elegans fzo-1 (AID 1259413; call rule not given here;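 further: fzo-1 mutant C. elegans worms in liquid wells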); conditions: C. elegans fzo-1 modulator screen, mean read-out; stronger effect = higher value
# [7] = differential killing of epithelial or mesenchymal cells, primary screen, imaging, PC-3E GFP, TEM4-18 mCherry, co-culture (AID 1345086); conditions: imaging cell counts, at 1 µM; for red/green cell ratio (normalised): actives lie on both sides, counts scaled to control wells, 1 = unselective;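 on all read-outs here: cells exposed to compound for 72 h before imaging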;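 on red/green cell ratio (normalised): normalised mesenchymal count divided by normalised epithelial count so high means epithelial killing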
# [8] = survival rescue of mitochondrial mutant cells in low glucose, primary screen, MELAS cybrids, Rieske KO mouse fibroblasts, CellTiter-Glo (AID 1508586;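 active means mean z-score across replicates of 1.96 or higher in either the MELAS or the Rieske mutant cell line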;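 further: z relative to plate mean and SD of compound and empty wells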)
# [9] = biological target: NAD(+) hydrolase SARM1 (Homo sapiens) (UniProt Q6SZW1); test: SARM1 TIR NADase inhibitors, cell lysate, NAD-Glo luminescence (AID 1508614;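 active means compound whose remaining NAD level is above about 45 nM, limit read from the data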); conditions: SAM-TIR HEK293T lysate NADase, at 1 µM, stronger effect = higher value
# [10] = biological target: Mitogen-activated protein kinase 7 (Homo sapiens) (UniProt Q13164); test: ERK5 transactivation activators in reporter cells, primary screen, cell-based, HTS (AID 1508626;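 active means luciferase signal above three times the same-plate solvent-only control wells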;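 further: luciferase driven by Gal4-ERK5 fusion binding five Gal4 sites before minimal TATA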); conditions: HeLa Gal4-ERK5 transactivation, 18 h, at 5 µM, stronger effect = higher value
# [11] = viability rescue of complex I mutant cybrids, primary screen, cell-based, galactose medium, ATP luminescence (AID 1645843;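 active means z-score of at least 1.8 in each of two replicates, scored against plate mean and spread of sample wells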;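 further: positive z means more ATP and so rescue of galactose-driven cybrid death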); conditions: complex I mutant cybrid cells, 72 h, stronger effect = higher value
# F380Y = test: modulators of BK channel variants, profiling panel, selectivity assay, cell-based, U2OS BacMam, thallium flux, beta subunits (AID 1259406;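 active means thallium flux through the channel raised or lowered by more than 3 SD from vehicle-only wells, actives on both sides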;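 further: initial slope of Thallos dye fluorescence rise after thallium is added; log ratio against the mean of 0.3% DMSO vehicle wells on the same plate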); conditions: at 30 µM
# F380Y/beta2Delta = test: as above; conditions: at 30 µM
# [12] = biological target: Calcium-activated potassium channel subunit alpha-1 (Homo sapiens) + Leucine-rich repeat-containing protein 26 (Homo sapiens) (UniProt Q12791+Q2I0M4); test: as above; conditions: F380Y/Slo1WT/gamma1, at 30 µM
# R275C = test: as above; conditions: at 30 µM
# R275C/beta1 = test: as above; conditions: at 30 µM
# R275C/beta2Delta = test: as above; conditions: at 30 µM
# [13] = liver-stage malaria parasite growth inhibition, primary screen, cell-based, HepG2, luciferase luminescence, HepG2 viability (AID 624349; in the data active means parasite load remaining mostly below about 12%, no sharp cut-off; inactive means mostly above about 10%;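 further: 100% = mean of DMSO negative control wells on the same plate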); conditions: P. berghei liver stage in HepG2, luciferase luminescence, concentration not given here; parasite load remaining: stronger effect = lower value; viability: measured here: HepG2 viability without parasites
# [14] = sensitizers of A549 cells to miR-34 induction, primary screen, imaging, A549 dox-inducible miR-34, nuclei and caspase counts (AID 1347080;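 active means compounds whose cell count with miR-34 switched on is under 0.7 times the count with it off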); conditions: A549 miR-34 inducible, Hoechst nuclei count, 48 h
# [15] = measured here: epithelial PC-3E GFP cell survival
# [16] = measured here: mesenchymal TEM4-18 mCherry cell survival
# [17] = MELAS cybrid survival, CellTiter-Glo 48 h, stronger effect = higher value
# [18] = Rieske KO mouse fibroblast survival, CellTiter-Glo 72 h
# Sequence of 6-phosphogluconate dehydrogenase, decarboxylating (Homo sapiens) (P52209 whole entry, looked up): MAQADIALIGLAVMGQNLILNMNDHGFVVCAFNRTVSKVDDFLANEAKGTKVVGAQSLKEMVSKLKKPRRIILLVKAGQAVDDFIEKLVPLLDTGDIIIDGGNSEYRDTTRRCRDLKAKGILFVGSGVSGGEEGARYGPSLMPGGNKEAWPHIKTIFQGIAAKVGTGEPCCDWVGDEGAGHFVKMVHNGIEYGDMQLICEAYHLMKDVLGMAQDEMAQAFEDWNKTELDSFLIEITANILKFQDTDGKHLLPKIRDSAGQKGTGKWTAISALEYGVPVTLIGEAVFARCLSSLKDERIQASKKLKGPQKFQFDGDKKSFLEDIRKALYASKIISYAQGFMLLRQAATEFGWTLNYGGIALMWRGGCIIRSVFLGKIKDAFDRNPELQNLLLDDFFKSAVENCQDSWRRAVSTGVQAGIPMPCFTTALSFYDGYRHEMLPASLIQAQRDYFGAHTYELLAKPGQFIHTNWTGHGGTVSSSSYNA
# Sequence of Mitogen-activated protein kinase 7 (Homo sapiens) (Q13164 whole entry, looked up, the tested form may be a part): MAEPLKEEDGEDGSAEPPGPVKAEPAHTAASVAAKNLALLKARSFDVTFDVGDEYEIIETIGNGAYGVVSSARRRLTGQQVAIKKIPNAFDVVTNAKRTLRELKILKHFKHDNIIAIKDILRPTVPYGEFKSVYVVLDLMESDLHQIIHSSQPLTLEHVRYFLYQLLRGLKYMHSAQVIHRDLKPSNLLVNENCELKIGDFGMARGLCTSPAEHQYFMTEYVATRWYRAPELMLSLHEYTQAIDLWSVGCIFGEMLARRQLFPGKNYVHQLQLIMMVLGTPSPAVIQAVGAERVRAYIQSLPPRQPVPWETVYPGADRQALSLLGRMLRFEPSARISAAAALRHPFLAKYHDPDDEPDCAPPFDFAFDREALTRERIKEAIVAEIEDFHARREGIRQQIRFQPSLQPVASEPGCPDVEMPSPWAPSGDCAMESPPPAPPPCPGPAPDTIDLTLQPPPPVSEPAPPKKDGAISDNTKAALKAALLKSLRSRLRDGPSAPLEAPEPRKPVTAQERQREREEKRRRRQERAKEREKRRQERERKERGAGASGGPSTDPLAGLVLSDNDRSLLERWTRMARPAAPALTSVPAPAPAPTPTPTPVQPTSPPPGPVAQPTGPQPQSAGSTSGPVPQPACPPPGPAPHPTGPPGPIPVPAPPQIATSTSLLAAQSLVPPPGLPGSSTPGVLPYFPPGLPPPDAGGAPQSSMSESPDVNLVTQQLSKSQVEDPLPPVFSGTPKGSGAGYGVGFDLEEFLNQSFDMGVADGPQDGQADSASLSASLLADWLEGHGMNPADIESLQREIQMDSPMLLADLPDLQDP
# Sequence of Calcium-activated potassium channel subunit alpha-1 (Homo sapiens) + Leucine-rich repeat-containing protein 26 (Homo sapiens) (Q2I0M4 whole entry, looked up, one chain of several): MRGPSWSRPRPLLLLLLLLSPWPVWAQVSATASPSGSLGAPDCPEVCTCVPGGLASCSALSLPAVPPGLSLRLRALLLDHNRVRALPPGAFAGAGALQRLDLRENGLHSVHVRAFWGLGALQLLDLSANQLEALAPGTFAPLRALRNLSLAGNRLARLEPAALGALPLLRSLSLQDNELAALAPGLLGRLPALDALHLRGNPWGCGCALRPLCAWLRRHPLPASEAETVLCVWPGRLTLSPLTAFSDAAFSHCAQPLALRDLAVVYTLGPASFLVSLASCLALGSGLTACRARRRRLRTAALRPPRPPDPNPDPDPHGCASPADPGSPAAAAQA
# Sequence of NAD(+) hydrolase SARM1 (Homo sapiens) (Q6SZW1 whole entry, looked up, the tested form may be a part): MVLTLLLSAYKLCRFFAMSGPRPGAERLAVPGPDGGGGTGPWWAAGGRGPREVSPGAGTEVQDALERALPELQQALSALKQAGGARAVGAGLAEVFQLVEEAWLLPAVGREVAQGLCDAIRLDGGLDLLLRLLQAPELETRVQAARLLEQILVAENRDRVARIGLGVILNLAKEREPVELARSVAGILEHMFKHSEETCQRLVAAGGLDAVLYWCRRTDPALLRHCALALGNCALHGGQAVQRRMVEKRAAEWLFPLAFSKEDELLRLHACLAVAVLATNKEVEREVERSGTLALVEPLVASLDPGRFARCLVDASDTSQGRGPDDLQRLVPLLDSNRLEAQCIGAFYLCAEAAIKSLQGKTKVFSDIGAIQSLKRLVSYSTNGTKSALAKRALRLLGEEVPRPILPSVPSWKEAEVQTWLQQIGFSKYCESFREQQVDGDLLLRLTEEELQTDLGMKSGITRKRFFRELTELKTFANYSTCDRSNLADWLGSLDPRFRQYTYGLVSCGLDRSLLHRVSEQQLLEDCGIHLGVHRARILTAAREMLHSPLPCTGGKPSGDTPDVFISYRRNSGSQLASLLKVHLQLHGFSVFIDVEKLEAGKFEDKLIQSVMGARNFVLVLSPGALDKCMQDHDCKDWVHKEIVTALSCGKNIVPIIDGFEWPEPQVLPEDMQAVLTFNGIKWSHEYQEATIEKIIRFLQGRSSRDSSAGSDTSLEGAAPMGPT
structure (smiles),measurement,setting,value
Cn1cc[nH]c1=S,fluorescence ratio,[1],1.03 (inactive)
same,inhibition,[2],-3.18% (inactive)
same,inhibition,[3],-5.05% (inactive)
same,fluorescence ratio,[4],1.03 (inactive)
same,inhibition,[5],-12.3% (inactive)
same,mean signal,[6],225 (inactive)
same,red/green cell ratio (normalised),[7],0.96 (inactive)
same,normalised cell number,[7]; [15],1.12
same,normalised cell number,[7]; [16],1.08
same,z-score,[8]; [17],-0.106 (inactive) and 0.275 (inactive) and 0.138 (inactive)
same,z-score,[8]; [18],0.1 and 0.646 and -0.619
same,remaining NAD,[9],10 nM (inactive)
same,luciferase signal,[10],92 AU (inactive)
same,z-score,[11],1.27 (inactive) and 0.25 (inactive)
same,log fold change Tl+ flux,F380Y,0.00366 (inactive)
same,log fold change Tl+ flux,F380Y/beta2Delta,-0.00456 (inactive)
same,log fold change Tl+ flux,[12],-0.014 (inactive)
same,log fold change Tl+ flux,R275C,-0.00969 (inactive)
same,log fold change Tl+ flux,R275C/beta1,-0.000997 (inactive)
same,log fold change Tl+ flux,R275C/beta2Delta,-0.0252 (inactive)
CCCCCCCC/C=C/CCCCCCCCOP(=O)([O-])OCC[N+](C)(C)C,inhibition,[5],17.1% (inactive)
same,red/green cell ratio (normalised),[7],0.71 (inactive)
same,normalised cell number,[7]; [15],1.36
same,normalised cell number,[7]; [16],0.96
CC(C)CCCC(C)[C@H]1CCC2C3CC=C4CC(=O)CC[C@]4(C)C3CC[C@@]21C (some centres undefined),inhibition,[5],11.7% (inactive)
same,red/green cell ratio (normalised),[7],0.87 (inactive)
same,normalised cell number,[7]; [15],1.01
same,normalised cell number,[7]; [16],0.88
CCCCCC1C(=O)CCC1CC(=O)OC (centres undefined),inhibition,[5],6.35% (inactive)
same,red/green cell ratio (normalised),[7],0.86 (inactive)
same,normalised cell number,[7]; [15],1.26
same,normalised cell number,[7]; [16],1.08
CCC/C=C1\OC(=O)C2=C1CCC=C2,inhibition,[5],3.63% (inactive)
same,red/green cell ratio (normalised),[7],1.13 (inactive)
same,normalised cell number,[7]; [15],0.83
same,normalised cell number,[7]; [16],0.94
COc1ccc(C(=O)c2ccc(O)cc2)c(O)c1O,inhibition,[5],-5.23% (inactive)
same,red/green cell ratio (normalised),[7],1.05 (inactive)
same,normalised cell number,[7]; [15],0.85
same,normalised cell number,[7]; [16],0.89
CCCCCCCCCCCC1=C(O)C(=O)C=C(O)C1=O,parasite load remaining,[13],136% (inactive)
same,viability,[13],84.4%
same,inhibition,[5],15% (inactive)
same,red/green cell ratio (normalised),[7],0.91 (inactive)
same,normalised cell number,[7]; [15],1.09
same,normalised cell number,[7]; [16],1
same,fold change,"[14]; stronger effect = lower value, cell number ratio, induced over uninduced",0.793 (inactive) and 1.27 (inactive)
same,fold change,[14]; measured here: relative caspase fold change +Dox/-Dox,2.63 and 0.764
same,cell count,"[14]; measured here: total cells with miR-34 induction, stronger effect = lower value",7270 and 2440
same,cell count,[14]; measured here: total cells without miR-34 induction,9160 and 1930
same,z-score,[8]; [17],-0.242 (inactive)
same,z-score,[8]; [18],-0.154
same,luciferase signal,[10],40 AU (inactive)
same,z-score,[11],-0.595 (inactive)
